Drawing on PubChem BioAssay AID1645859 (Buhrlage Lab, Dana-Farber Cancer Institute and Novartis …, 2021), this text covers inhibition for 84 molecules.

Screen size: about 47,000 compounds; about 95 (0.2%) were called active. Cut-off read from the data, not from the text of the source: active = inhibition above about 30%; inactive = the rest. The entries come from a sample that favours actives as a whole.

This assay deals with Ubiquitin carboxyl-terminal hydrolase isozyme L1 (Homo sapiens) (UniProt P09936). Put plainly: inhibitors of human UCHL1 deubiquitinase (AID 1645859). The note with it: purified UCHL1, Ub-rhodamine cleavage fluorescence; at 20 µM; active compounds read high.
Ubiquitin carboxyl-terminal hydrolase isozyme L1 (Homo sapiens), sequence (P09936 whole entry, looked up): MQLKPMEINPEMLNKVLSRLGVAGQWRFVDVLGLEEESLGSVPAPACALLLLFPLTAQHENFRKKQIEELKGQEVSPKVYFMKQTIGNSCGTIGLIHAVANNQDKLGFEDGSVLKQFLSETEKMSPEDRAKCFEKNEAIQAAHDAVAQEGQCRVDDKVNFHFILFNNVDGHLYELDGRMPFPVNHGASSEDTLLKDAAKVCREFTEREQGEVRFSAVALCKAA
The inhibition is the relative decrease from the control value, in per cent. `Cc1cc(N(C)C)nc(N2CCN(S(=O)(=O)c3ccc(-c4ccccc4)cc3)CC2)n1`: the inhibition is 1.74% (inactive).

For `O=C(Cn1c(=O)n(Cc2cccs2)c(=O)c2cc(Cl)ccc21)NCC1CCCO1` (centres undefined), the inhibition was 0.727% (inactive).

For the molecule `N#Cc1ccc(Oc2nc(-c3ccccc3)nnc2-c2ccccc2)cc1`, the inhibition was -0.193% (inactive).

Turning to `COc1ccc(C(=O)N2CCCC(c3ccnc(=O)[nH]3)C2)cn1` (centres undefined), the inhibition was -1.26% (inactive).

As for `Cc1cccc(-c2nccnc2C2CCCN(C(=O)c3cnccn3)C2)c1` (centres undefined), the inhibition was 5.49% (inactive).

Regarding `O=C(C1CCCN(c2cnc3nccnc3c2)C1)N1CCCCCC1` (centres undefined), the inhibition is -42.4% (inactive).

As for `Cc1ccc(C)c(S(=O)(=O)NCC(c2ccc3c(c2)CCN3C)N2CCCC2)c1` (centres undefined), the inhibition is -2.82% (inactive).

On to `O=C(O)c1ccccc1-c1ccccc1C(=O)Nc1ccccc1O`, for which the inhibition is 1.93% (inactive).

In the case of `COCCCn1c(C(=O)N2CCC(C)CC2)cc2c(=O)n3ccccc3nc21`, the inhibition was -5.93% (inactive).

Turning to `Fc1ccccc1Cn1c(COc2ccccc2)nc2ccccc21`, the inhibition was 8.93% (inactive).

As to `CC(=O)NCc1nc(-c2ccc3c(c2)nc(C)c(=O)n3C2CCCC2)no1`, the inhibition was -31.3% (inactive).

In the case of `O=c1ccc(S(=O)(=O)N2CCCCCC2)cn1Cc1ccccc1`, the inhibition was -3.73% (inactive).

Consider `O=C1NC[C@@H](Cc2ccccc2)NC(=O)C2(C/C=C/COc3ccccc31)CCNCC2`, for which the inhibition is 2.07% (inactive).

Regarding `Cc1ccc(CNC(=O)CCCn2c(=O)c3sccc3n(CC(=O)OCc3ccccc3)c2=O)cc1`, the inhibition is -0.426% (inactive).

Take `Cc1ccccc1NC(=O)Cc1csc2nc(-c3ccc(F)cc3)cn12`: the inhibition is 6.49% (inactive).

For `Cc1cc(F)ccc1NC(=O)c1cc(C2CC2)n2nccc2n1`, the inhibition was 1.97% (inactive).

As for `O=C(Nc1cccc(-c2cccc(F)c2)c1)C1CCN(Cc2cccc3c2OCO3)CC1`, the inhibition is 6.73% (inactive).

For `CCc1ccc(C2CN3C(=O)CN(CCN4CCOCC4)C(=O)[C@]3(C)c3[nH]c4ccccc4c32)cc1` (some centres undefined), the inhibition is 7.01% (inactive).

Consider `Cc1ccc(C(=O)N2CCN3Cc4ccccc4N(C)CC3C2)cc1` (centres undefined), for which the inhibition is -155% (inactive).

For the molecule `Cc1nc2ccccc2n1CC(O)c1ccccc1` (centres undefined), the inhibition is -0.449% (inactive).

As to `Cn1cccc1/C(C#N)=C\c1ccc2c(c1)OCO2`, the inhibition was 12.5% (inactive).

Regarding `C=C1CCC2[C@](C)(CCC[C@]2(C)C(=O)OC)[C@H]1CCc1ccoc1/C=C/C(=O)O` (some centres undefined), the inhibition was 9.97% (inactive).

Take `O=c1c2ccccc2c(-c2nc(-c3ccncc3)no2)cn1-c1ccc(F)cc1`: the inhibition was 3.33% (inactive).

`O=C1CC2(C(=O)N(Cc3cccc(Cl)c3)c3ccccc32)c2cn[nH]c2N1` (centres undefined): the inhibition is -5.23% (inactive).

`CN(C(=O)CC(NC(=O)c1ccccc1)(c1ccccc1)c1ccccc1)c1ccccc1`: the inhibition is 1.79% (inactive).

Take `Cc1cccc(CNC(=O)C2CCCN(S(=O)(=O)Cc3ccc(F)cc3)C2)c1` (centres undefined): the inhibition was 3.47% (inactive).

`O=C1C(O)=C(c2ccc(O)c(O)c2)C(=O)C(O)=C1c1ccccc1`: the inhibition is 13.7% (inactive).

On to `CSc1ncnc2c1sc1nc(-c3ccccc3)c3c(c12)CC(C)(C)OC3`, for which the inhibition was 2.83% (inactive).

Consider `COc1cc(Cl)c(NC(=O)c2cc(-c3ccccn3)n[nH]2)c(OC)c1`, for which the inhibition was 8.97% (inactive).

`Cc1ccc(-n2cc(-c3noc(C(=O)Nc4ccc(F)cc4C)n3)nn2)cc1`: the inhibition was 38.3% (active).

On to `Cc1ccc(Cn2cc(-c3noc(-c4ccccn4)n3)nn2)cc1`, for which the inhibition is -0.677% (inactive).

For `O=C(NCCc1ccccc1)c1ccc2c(=O)n(Cc3ccco3)c(=O)n(Cc3cccc([N+](=O)[O-])c3)c2c1`, the inhibition is 23% (inactive).

Regarding `Cc1nnc(OCC(=O)Nc2ccc(OC(F)(F)F)cc2)c2ccccc12`, the inhibition is 8.69% (inactive).

Regarding `O=C(N[C@@H]1CN(Cc2nccs2)[C@@H]2COC[C@@H]21)C1CCC1`, the inhibition was -3.31% (inactive).

Turning to `COCCC(=O)N1CCC2(C/C=C/Cc3ccccc3OCC(=O)NCCNC2=O)CC1`, the inhibition is 3.12% (inactive).

Consider `CS(=O)(=O)N1CCn2c(nnc2-c2cncc(Br)c2)C1`, for which the inhibition is 1.7% (inactive).

As for `Cc1nc(-c2csc(S(=O)(=O)NC3CC3)c2)no1`, the inhibition was -2.36% (inactive).

For the molecule `Cc1ccc(CNc2nc3nc(CN4CCc5ccccc5C4)cc(=O)n3[nH]2)cc1`, the inhibition is -0.288% (inactive).

Regarding `O=C(Cn1cnc(S(=O)(=O)N2CCOCC2)c1)Nc1cccc(Cl)c1`, the inhibition was 2.46% (inactive).

Take `CCc1cnc(N2CC[C@@H]3CN(CC)S(=O)(=O)[C@@H]3CC2)nc1`: the inhibition is 1.62% (inactive).

Regarding `CNc1cncc(C2CCCN2S(=O)(=O)N2CCCC2)n1` (centres undefined), the inhibition was 1.24% (inactive).

Consider `Cc1cc(OCc2ccc(Cl)cc2Cl)cc2c1C(=O)CC(C)(C)O2`, for which the inhibition was 3.56% (inactive).

As for `CC1(C)CC(=O)N(CC(=O)N2CCCCC2)c2ccccc2S1(=O)=O`, the inhibition is 0.351% (inactive).

For `O=C(Cn1cnc2cc3c(cc21)OCCO3)NCCc1ccccc1`, the inhibition is -0.00331% (inactive).

For the molecule `CCCCCCSc1ncnc2c1sc1nc(-c3ccccc3)c3c(c12)CC(C)(C)OC3`, the inhibition is -2.54% (inactive).

Take `O=C(C1CCN(c2nc3cccnc3s2)CC1)N1CCN(c2ncccn2)CC1`: the inhibition is 5.79% (inactive).

Consider `Cc1cc(/C=C2/C(=N)N3C=CSC3=NC2=O)c(C)n1-c1ccc(F)cc1`, for which the inhibition is -13% (inactive).

In the case of `CCN1CCN(c2ccc(-c3nc(-c4cccc(F)c4)no3)cn2)CC1`, the inhibition was -1.45% (inactive).

For the molecule `CN1Cc2ccccc2CC2(CC(Nc3ccc(C(=O)O)cc3)C2)C1=O` (centres undefined), the inhibition was -3.39% (inactive).

In the case of `c1coc(CNc2nc(Nc3cccc4ccccc34)nc3ccccc23)c1`, the inhibition is 5.02% (inactive).

Take `O=C(Cc1ccccc1Cl)Nc1ccc(N2CCOCC2)cc1`: the inhibition is 2.8% (inactive).

Consider `COc1ccccc1C1CNCCN1Cc1cnc(N(C)C)nc1` (centres undefined), for which the inhibition was -0.867% (inactive).

For the molecule `Cc1cc(-c2cncnc2-c2ccc(CNC(=O)Cc3cc(F)ccc3F)cc2)on1`, the inhibition is 2.52% (inactive).

Take `Cc1cnn(CC2CCCCN2C(=O)Cc2c(C)noc2Cl)c1` (centres undefined): the inhibition is 0.232% (inactive).

As to `O=C1CC2(C(=O)Nc3ccccc32)c2cnn(-c3ccccc3Cl)c2N1` (centres undefined), the inhibition is -0.024% (inactive).

`O=C1C2Cc3c([nH]c4ccccc34)C(c3ccccc3)N2C(=O)CN1C1CCCCC1` (centres undefined): the inhibition is 5.95% (inactive).

For `COc1ccc(N2C(=O)c3ccccc3NC2c2ccc(OCC(N)=O)cc2)cc1` (centres undefined), the inhibition was 3.76% (inactive).

Take `Cc1cc(C)c(NC(=O)CCN2C(=O)c3cccnc3Sc3ccccc32)c(C)c1`: the inhibition is -0.793% (inactive).

On to `COc1ccc(OC)c(NC(=O)[C@H]2C[C@H](C)N[C@]23C(=O)Nc2c(Cl)cc(C)cc23)c1`, for which the inhibition is -6.13% (inactive).

Regarding `COC(=O)CC[C@H]1CNC(=O)[C@@H]2[C@@H](CCN2C2CCCCC2)N1C`, the inhibition is 8.17% (inactive).

As to `COc1ccc(C(Nc2ccc(S(=O)(=O)NCC3CCCO3)cc2)C(=O)NCC2CCCO2)cc1` (centres undefined), the inhibition is 1.49% (inactive).

Turning to `Cc1nc(N2CCOCC2)ncc1-c1cc(=O)[nH]c(N2CCC(Cc3ccccc3)CC2)n1`, the inhibition was 5.31% (inactive).

Turning to `CCc1cnc(N2CCC3(CC2)CC(Oc2cccnc2)C3)nc1`, the inhibition was -4.29% (inactive).

On to `Cc1nc(N(C)Cc2ccccc2)c2c3c(sc2n1)CCCC3`, for which the inhibition is -6.54% (inactive).

As to `CCOC(=O)C1=C(COc2ccccc2C#N)NC(=O)NC1C` (centres undefined), the inhibition is -3.02% (inactive).

Turning to `Cc1nc(NCCO)c2sc3nc4c(cc3c2n1)COC(C)(C)C4`, the inhibition is 3.92% (inactive).

On to `Cn1cc2nc(SCC(=O)NCc3ccc(Cl)cc3)n(CC3CC3)c(=O)c2n1`, for which the inhibition is -3.8% (inactive).

In the case of `Cc1nc(C2CCN(C(=O)C(C)(C)C)CC2)cc(N2C(=O)OCC2C(C)C)n1` (centres undefined), the inhibition was -3.66% (inactive).

Regarding `CC(C)(C)CN1CC[C@H](c2nnc(-c3cccnc3)o2)C1`, the inhibition is -3.12% (inactive).

Take `Cc1ccccc1Cn1cc(/C=C2/C(=N)N3N=C(COc4ccccc4)SC3=NC2=O)c2ccccc21`: the inhibition is -1.05% (inactive).

On to `Cc1ccc(C(=O)N2CCc3cc(-c4csc(NC(=O)CNc5ccccc5)n4)ccc32)cc1`, for which the inhibition is -0.728% (inactive).

For `O=C(C1CCN(c2nc3ccc(-c4cccnc4)nc3s2)CC1)N1CCOCC1`, the inhibition was -0.864% (inactive).

In the case of `O=C(Nc1ccc(F)cc1)c1cc(CN2CCOCC2)on1`, the inhibition was 1.96% (inactive).

`Cc1nccn1-c1cccc(C2CCCN(c3ncccn3)C2)n1` (centres undefined): the inhibition was -0.888% (inactive).

Consider `COCCNC(=O)c1cc(-c2ccn(C3CCCC3)n2)n2ccccc12`, for which the inhibition is -0.227% (inactive).

`CC1(C)Cc2c(c(-c3ccco3)nc3sc4c(SCCCc5ccccc5)ncnc4c23)CO1`: the inhibition is 56.3% (active).

Take `COc1cccc(C(=O)NC2CC(=O)N(c3ccc(F)cc3)C2)c1OC` (centres undefined): the inhibition is 0.016% (inactive).

Consider `COc1ccc(NC(=O)c2cnc(N3CCCC3)nc2C)cc1OC`, for which the inhibition is 2.41% (inactive).

In the case of `CC(=O)OC(C)[C@]12C=C(C)[C@H]3[C@H](C)[C@@H](O[C@H]4CC[C@@H](O)[C@@H](C)O4)C4=CC(=O)C=C(N1C(=O)[C@@](C)(O)C2=O)[C@]43O` (some centres undefined), the inhibition is -4.12% (inactive).

`Cc1cc(C)n2nc(C(=O)N3CCCC(c4[nH]ncc4C)C3)cc2n1` (centres undefined): the inhibition is -2.57% (inactive).

As to `c1cc(N2CCCCCC2)ncc1-c1noc(CN2CCCC2)n1`, the inhibition is 0.394% (inactive).

As for `CCCOc1ccnc2c1c(=O)n(CC(=O)NC1CCCC1)c(=O)n2C`, the inhibition is -3.9% (inactive).

As to `O=C(NCc1ccc(F)cc1F)c1csc(C(=O)NC2CC2)n1`, the inhibition is -3.4% (inactive).

In the case of `O=C1CN2CC(c3ccccc3S2(=O)=O)N1Cc1ccccc1` (centres undefined), the inhibition was -1.24% (inactive).
